Laboratory results taken from PubChem BioAssay (NCI).
Compounds without any hit were thinned out: in the full panel of roughly 83,000, 20% have a hit.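 For each line, cells grew in 96-well plates with the test compound present at a single concentration for 48 hours.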 The source made the active and inactive calls. The calls were made as follows: active = growth percent below 10; inactive = the rest.

Legend:
Assay in all cases: NCI-60 one-dose screen, 48 h (100 = growth as untreated, 0 = no growth, -100 = all killed)
Conditions in all cases: 10 µM unless noted
[1] = tested on: T-47D breast
[2] = tested on: BT-549 breast
[3] = tested on: MDA-MB-435 melanoma
[4] = tested on: SW-620 colon
[5] = tested on: MCF7 breast
[6] = tested on: HCT-116 colon
[7] = tested on: HCC-2998 colon
[8] = tested on: KM12 colon

Measured: growth

Cn1c(=O)c2c(ncn2CCC(=O)Nc2ccc(F)cc2)n(C)c1=O
inactive: [1] 94.1% | [2] 90.3% | [3] 110% | [4] 106% | [5] 100% | [6] 87.7% | [7] 115% | [8] 103%

COC(=O)[C@]12CC[C@@H](C(C)=O)[C@@H]1[C@H]1CC[C@@H]3[C@@]4(C)C/C(=C/c5cccnc5)C(=O)C(C)(C)[C@@H]4CC[C@@]3(C)[C@]1(C)CC2
inactive: [1] 24.4% | [2] 46% | [3] 72.6% | [4] 25.3% | [5] 19.2% | [7] 75.8% | [8] 60.5%
active: [6] 3.92%

N#C/C(=C\c1ccc(-c2ccccc2)o1)c1nc(-c2ccco2)cs1
inactive: [2] 94.6% | [3] 99.2% | [4] 99.2% | [5] 17.6% | [6] 87% | [7] 32.1% | [8] 48.1%
active: [1] -26%

COc1cccc2c1C(=O)c1c(O)c3c(c(O)c1C2=O)C[C@@](O)(C(=O)CO)C[C@@H]3OC1C[C@H](N)[C@H](O)[C@H](C)O1 (stereo partly drawn)
active: [1] -0.159% | [2] -56.5% | [3] -82.6% | [4] 1.37% | [5] 4.42% | [6] 3.07% | [7] -45.9% | [8] -14.2%

CCN1CCN(C(=O)[C@]23CCC(C)(C)C[C@@H]2C2=CC[C@@H]4[C@@]5(C)C/C(=C/c6cccnc6)C(=O)C(C)(C)[C@@H]5CC[C@@]4(C)[C@]2(C)CC3)CC1
active: [5] 5.68%
inactive: [1] 20.1% | [2] 25.7% | [3] 34.9% | [4] 27.6% | [6] 13.3% | [7] 18.9% | [8] 33.8%

Cn1cc(-c2csc(-c3cn(CCCN4CCCCC4)c4ccc(Br)cc34)n2)c2cccnc21
inactive: [1] 21.8% | [2] 70.9% | [7] 85.5%
active: [3] -69.5% | [4] -74.3% | [5] -64.6% | [6] -89.5% | [8] 9.18%

C=C(C)[C@@H]1CC[C@]2(C(=O)N3CCN(CC)CC3)CC[C@]3(C)[C@H](CC[C@@H]4[C@@](C)(CCC(=O)N5CCN(CC)CC5)[C@H](C(=C)C)CC[C@]43C)[C@@H]12
inactive: [1] 59.7% | [2] 78.7% | [3] 70.2% | [4] 49.9% | [5] 46.5% | [6] 24.9% | [7] 75.7% | [8] 54.2%

COc1cc2c(cc1-c1c(C)noc1C)ncc1nc(C3CCCCC3)n([C@@H](C)COC(F)F)c12
inactive: [1] 25% | [2] 52.9% | [3] 28.2% | [4] 59.2% | [5] 12.1% | [6] 24.8% | [7] 50.5% | [8] 35.9%

Brc1ccc2[nH]cc(-c3nc(-c4c[nH]c5ncccc45)cs3)c2c1
active: [4] 6.36%
inactive: [1] 59.8% | [2] 58.7% | [3] 40.6% | [5] 32.3% | [6] 17.5% | [7] 60.2% | [8] 21.3%

O=C1c2cc3c(cc2-c2c1c1ccc(F)cc1c(=O)n2CCCN1CCOCC1)OCO3
inactive: [1] 28.4% | [2] 47.5% | [3] 65.6% | [4] 48.8% | [5] 13.5% | [6] 45.2% | [7] 77.8% | [8] 69.8%

Cn1cc(-c2csc(-c3cn(C(=O)OC(C)(C)C)c4ccc(Br)cc34)n2)c2cccnc21
inactive: [1] 74.3% | [2] 103% | [3] 102% | [4] 90.4% | [5] 81.5% | [6] 67.4% | [7] 101% | [8] 101%

COc1ccc2c(c1)c1nc3cc(C)c(C)cc3nc1n2CCN(C)C
inactive: [1] 25.3% | [2] 56% | [3] 18.1% | [7] 20.5% | [8] 18%
active: [4] -66.1% | [5] -69.9% | [6] -70.1%

C=C(C)[C@@H]1CC[C@]2(C(=O)O)CC[C@]3(C)[C@H](CC[C@@H]4[C@@]5(C)C/C(=C/c6cccc(I)c6)C(=O)C(C)(C)[C@@H]5CC[C@]43C)[C@@H]12
inactive: [2] 35.3% | [3] 32.1% | [4] 17.9% | [5] 19.6% | [7] 28.8% | [8] 15.1%
active: [1] 4.75% | [6] 5.1%

O=S(=O)(NCCNc1cc(-c2cn(-c3ccccc3)nc2-c2cccc(O)c2)ccn1)c1cccc(F)c1
inactive: [1] 11.6% | [2] 48% | [3] 43.5% | [4] 19.1% | [5] 21.4% | [6] 23.2% | [8] 31.1%
active: [7] -15.6%

CCNCCCn1c2c(c3ccc([N+](=O)[O-])cc3c1=O)C(=O)c1cc(OC)cnc1-2
active: [1] -12.9% | [2] -16.2% | [3] -54.4% | [4] -27% | [5] -3.1% | [6] -69.8% | [7] -8.05% | [8] -3.89%

COc1ccc(-c2nc(Nc3ccc(-c4nc5ccccc5[nH]4)cc3)nc(N3CCOCC3)n2)cc1
inactive: [1] 16.1% | [8] 12.4%
active: [2] 5.16% | [3] -38% | [4] 3.57% | [5] -44.3% | [6] 4.8% | [7] -19.8%

Nc1c(C(=O)Nc2c(Cl)cccc2Cl)sc2nc3c(cc12)C(=O)CCC3
inactive: [1] 35.7% | [2] 51.5% | [4] 44.5% | [5] 19.3% | [6] 42.9% | [7] 69.1% | [8] 30.5%
active: [3] -37.7%

N=C(N)c1ccc(-c2ccc(-c3cc(F)cc(F)c3)o2)nc1
inactive: [1] 86.3% | [2] 97.4% | [3] 90.9% | [4] 54.2% | [5] 66.9% | [6] 64.2% | [7] 96.5% | [8] 91.5%

N#CC1=C(N)Oc2c(sc3c(F)cccc23)C1c1ccc(Cl)cc1 (stereo not drawn)
active: [3] -32%
inactive: [1] 33.2% | [2] 19.4% | [4] 26.9% | [5] 14.8% | [6] 14.4% | [7] 87.7% | [8] 33.9%

Brc1cnc2[nH]cc(-c3nnc(-c4ccccc4)o3)c2c1
inactive: [1] 56.5% | [2] 82% | [3] 78% | [4] 86.4% | [5] 63.6% | [6] 55.7% | [7] 104% | [8] 68.9%

Cc1[c-]onc1C.Cc1[c-]onc1C.[Ag].[Ag].[NH-]S(=O)(=O)c1ccc(N=Nc2cc(N=Nc3ccc(S([NH-])(=O)=O)cc3)c3c(NC(=O)C(Cl)Cl)cccc3c2OC(=O)C(Cl)Cl)cc1
active: [1] -11.9%
inactive: [2] 94.6% | [3] 74.3% | [4] 58.1% | [5] 35.7% | [6] 71.9% | [7] 107% | [8] 71.5%

CC(C)(C)c1ccc(OP(=S)(N/N=C/c2ccccc2O)Oc2ccc(C(C)(C)C)cc2)cc1
inactive: [1] 70.2% | [2] 89.5% | [3] 72% | [4] 77.7% | [5] 53.8% | [6] 42.9% | [7] 86.2% | [8] 67.2%

CC(c1ccccc1)N1C(=O)C(C2SC(=S)N(C(C)c3ccccc3)C2=O)SC1=S (stereo not drawn)
inactive: [1] 73.2% | [2] 89.5% | [3] 57.2% | [4] 54.7% | [5] 25.8% | [6] 57% | [7] 107% | [8] 67.9%

C=C(C)[C@@H]1CC[C@]2(C(=O)OC)CC[C@]3(C)[C@H](CC[C@@H]4[C@@](C)(CC/C(N)=N/O)[C@H](C(=C)C)CC[C@]43C)[C@@H]12
inactive: [1] 91% | [2] 97.8% | [3] 101% | [4] 97.4% | [5] 88.3% | [6] 89.8% | [7] 96.3% | [8] 99.1%

CC(C)(C)c1[nH]nc2c1C(c1cc3ccccc3[nH]c1=O)Nc1cc(C(=O)OCc3ccccc3)ccc1N2 (stereo not drawn)
inactive: [1] 36.7% | [2] 56.4% | [3] 39.9% | [4] 54.4% | [5] 38.1% | [6] 38.4% | [7] 55.9% | [8] 31%

c1ccc2c(-c3nc(-c4c[nH]c5ncccc45)cs3)c[nH]c2c1
inactive: [1] 93.8% | [2] 97% | [3] 84.8% | [4] 103% | [5] 83% | [6] 95% | [7] 102% | [8] 90.6%

COc1ccc2c(c1)c(-c1nc(-c3cn(C)c4ncccc34)cs1)cn2CCN
active: [1] -0.878%
inactive: [2] 96.9% | [3] 95.4% | [4] 62.3% | [5] 16.6% | [6] 80.5% | [7] 55% | [8] 45%

CC(=O)OC[C@]12CC[C@@H](/C(C)=N/O)[C@@H]1[C@H]1CC[C@@H]3[C@@]4(C)CCCNC(C)(C)[C@@H]4CC[C@@]3(C)[C@]1(C)CC2
inactive: [1] 47.7% | [2] 66.2% | [3] 81.8% | [4] 80.3% | [5] 57.4% | [6] 46.5% | [7] 95.2% | [8] 76.4%

N#Cc1c(-c2ccco2)nc2c(c(-c3ccccc3)nn2-c2ccccc2)c1-c1ccc(O)cc1
inactive: [1] 18.5% | [2] 64.7% | [3] 62.1% | [4] 48% | [5] 47.3% | [6] 36.9% | [7] 91.5% | [8] 43%

Cc1cc(N=O)cc(C(C)(C)C)c1O
inactive: [1] 85.4% | [2] 97.7% | [3] 99.4% | [4] 94.8% | [5] 93.6% | [6] 88.1% | [7] 106% | [8] 102%

Oc1cc(/C=C/c2nc(N3CCOCC3)c3cc(Cl)c(Cl)cc3n2)cc(O)c1O
inactive: [1] 94.9% | [2] 95.5% | [3] 106% | [4] 107% | [5] 106% | [6] 104% | [7] 104% | [8] 111%
